Inconclusive results are not listed. Active and inactive are the calls of the source. The calls were made as follows, unless noted: active = hit-call score of the fitted dose curve at least 0.9, where 1 is the maximum; inconclusive = response in the unintended direction; inactive = score below 0.9.
Columns and labels:
[1] = Tanguay_ZF_120hpf_PFIN_legacy: (Legacy) Oregon State University Tanguay Lab 120 Hour Post-fertilization zebrafish Assay for Pectoral Fin Malformation (AID 2283648);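 also: each larva judged yes or no for fin defect by brightfield with dead larvae skipped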
Outline: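 5D WT zebrafish; pronase dechorionation 4 hpf; 1 embryo/well at 6 hpf; static exposure to 120 hpf, 28C, sealed, foil-covered; final DMSO 0.64% v/v; 5 uM trimethyltin chloride positive control; fin defect scored yes/no.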

[2] = Tanguay_ZF_120hpf_PIG_legacy: (Legacy) Oregon State University Tanguay Lab 120 Hour Post-fertilization zebrafish Assay for Pigmentation Malformation (AID 2283650)
Outline: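 Pronase dechorionation at 4 hpf; embryos plated at 6 hpf, one per well; static exposure, sealed and foil-covered, 28C, to 120 hpf; pigmentation read by brightfield, binary; DMSO 0.64% baseline, 5uM trimethyltin chloride positive control.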

[3] = Tanguay_ZF_120hpf_CIRC_legacy: (Legacy) Oregon State University Tanguay Lab 120 Hour Post-fertilization zebrafish Assay for Circulatory Malformation (AID 2283651)
Outline: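 Read-out: presence or absence of circulatory malformation at 120 hpf, scored by brightfield microscopy, fitted in the gain-of-signal direction against DMSO baseline. Wild-type 5D larvae were exposed from 6 hpf after enzymatic chorion removal.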

[4] = Tanguay_ZF_120hpf_SWIM_legacy: (Legacy) Oregon State University Tanguay Lab 120 Hour Post-fertilization zebrafish Assay for Swim Bladder Malformation (AID 2283654);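 also: swim bladder malformation in each larva scored yes or no under brightfield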
Outline: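 Embryos lacking chorions were exposed individually and statically to test chemical from 6 to 120 hpf at 28C, with 0.64% DMSO as vehicle. At 120 hpf, swim bladder malformation was recorded as present or absent by brightfield microscopy.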

[5] = Tanguay_ZF_120hpf_TRUN_legacy: (Legacy) Oregon State University Tanguay Lab 120 Hour Post-fertilization zebrafish Assay for Truncated Body (AID 2283655)
Outline: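 Single dechorionated zebrafish embryos received test chemical from 6 hpf in 0.64% DMSO, kept at 28C. At 120 hpf, brightfield inspection noted any truncated body.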

[6] = Tanguay_ZF_120hpf_TR_legacy: (Legacy) Oregon State University Tanguay Lab 120 Hour Post-fertilization zebrafish Assay for Touch Response (AID 2283667)
Outline: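 5D WT embryos; static exposure to 120 hpf, 28C, sealed/dark; DMSO 0.64% v/v final. TR scored present/absent; dead embryos excluded. Pos ctrl 5uM trimethyltin chloride.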

[7] = CCTE_Padilla_ZF_144hpf_TERATOSCORE: (Legacy) CCTE's 144 Hour Post-fertilization zebrafish Assay Teratoscore, Padilla Lab (AID 2283679; active = hit-call score of the fitted dose curve at least 0.9, where 1 is the maximum; inactive = score below 0.9;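 as to AC50: zebrafish embryos with chorions exposed by immersion from 6-8 hpf to 5 dpf with daily renewal; teratogenicity score from eye scoring of death hatching and malformations at 144 hpf; higher score means more developmental defects relative to DMSO baseline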)
Outline: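 Larvae scored by eye at 144 hpf for death, hatching and malformations after a day in clean Hanks'. Before that, daily-renewed exposure at 80 uM (0.4% DMSO, 26C) from roughly 6-8 hpf through 5 dpf, 4 embryos per chemical.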

[8] = Tanguay_ZF_120hpf_ActivityScore_legacy: (Legacy) Oregon State University Tanguay Lab 120 Hour Post-fertilization zebrafish Assay Score for Activity (AID 2283742)
Outline: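 Embryos are staged, enzymatically dechorionated at 4 hpf, placed individually at 6 hpf, then held in test chemical (0.64% DMSO) at 28C until 120 hpf. Mortality and malformations are scored by brightfield, with non-mortality endpoints skipped for dead embryos.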

[9] = Tanguay_ZF_120hpf_NC_legacy: (Legacy) Oregon State University Tanguay Lab 120 Hour Post-fertilization zebrafish Assay for Notochord and Tail Malformation (AID 2283656)
Outline: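 Dechorionated Tropical 5D wild-type zebrafish embryos, one per well from 6 hpf, statically exposed to 120 hpf at 28C in 0.64% DMSO final. Notochord distortion scored present/absent by brightfield; dead embryos excluded.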

[10] = tested on: Thyroperoxidase (TPO), gene 54314; assay: CCTE_Simmons_AUR_rTPO: CCTE's Amplex UltraRed Assay for Thyroperoxidase (TPO) Inhibition, Simmons Lab (AID 2283662);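 also: potency for loss of signal meaning inhibition of peroxidase activity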
Outline: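 Rat thyroid microsomes (5 ug protein) were incubated with test compound (8 concentrations, 5 nM–87.5 uM final, 0.5% DMSO), 25 uM Amplex UltraRed and 300 uM H2O2 in 200 mM phosphate buffer for 30 min at 37C in the dark; fluorescence read at 544/590 nm.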

[11] = STM_H9_OrnithineISnorm_perc: Stemina devTOX quickPredict H9 human embryonic stem cell (hESC)-based Assay for Ornithine (ORN) Metabolite Biomarker, Normalized (AID 2283712; active = hit-call score of the fitted dose curve at least 0.9, where 1 is the maximum; inactive = score below 0.9;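 also: ornithine released into spent medium during last day measured by mass spectrometry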)
Outline: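 H9 human embryonic stem cells kept pluripotent receive test chemical over 72 h, refreshed daily by media exchange. Media from the closing 24 h is deproteinized and analysed by UPLC-HRMS on an amide column; ornithine signal is scaled to labelled standard and vehicle.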

[12] = STM_H9_CystineISnorm_perc: Stemina devTOX quickPredict H9 human embryonic stem cell (hESC)-based Assay for Cystine (CYSS) Metabolite Biomarker, Normalized (AID 2283713; active = hit-call score of the fitted dose curve at least 0.9, where 1 is the maximum; inactive = score below 0.9)
Outline: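 H9 hESC, pluripotent; compound 72h, re-dosed q24h with medium change. Last-24h medium → 40% acetonitrile deproteinization → UPLC-HRMS. CYSS area / C13-CYSS standard, then % of 0.1% DMSO median.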

[13] = STM_H9_OrnCyssISnorm_ratio: Stemina devTOX quickPredict H9 human embryonic stem cell (hESC)-based Assay for Ornithine (ORN):Cystine (CYSS) Ratio (AID 2283714)
Outline: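 Steps: H9 hESCs in pluripotent state dosed 72h, medium plus compound renewed every 24h; conditioned medium from the final 24h deproteinized in 40% acetonitrile; ORN and CYSS quantified by UPLC-HRMS with C13 spike-ins; ratio relative to vehicle.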

[14] = read-out: solute carrier (SLC22A6), SLC22A6 (gene 9356); assay: LTEA_HepaRG_SLC22A6: Life Technologies and Expression Analysis (LTEA) Assay for solute carrier (SLC22A6) using HepaRG (AID 2283653; active = hit-call score of the fitted dose curve at least 0.9, where 1 is the maximum; inactive = score below 0.9); settings: mRNA level, 48 h; actives raise or lower the signal
Outline: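 Gene-expression endpoint in HepaRG hepatic cells: duplicate 8-point concentration-response, highest 100 uM, 48 h treatment in serum-free medium with 0.5% DMSO. SLC22A6 expression measured by qRT-PCR, normalised to ACTB/GAPDH/POLR2A.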

[15] = read-out: solute carrier (SLC10A1), SLC10A1 (gene 6554); assay: LTEA_HepaRG_SLC10A1: Life Technologies and Expression Analysis (LTEA) Assay for solute carrier (SLC10A1) using HepaRG (AID 2283657; active = hit-call score of the fitted dose curve at least 0.9, where 1 is the maximum; inactive = score below 0.9); settings: mRNA level, 48 h; actives raise or lower the signal
Outline: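 Transcript levels were measured by qRT-PCR after human HepaRG cells received test chemical for 48 hours, up to 100 uM in half-log dilutions. Values come from bidirectional concentration-response fitting relative to 0.5% DMSO vehicle.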

[16] = read-out: matrix metalloproteinase-1 (MMP1), MMP1 (gene 4312); assay: LTEA_HepaRG_MMP1: Life Technologies and Expression Analysis (LTEA) Assay for matrix metalloproteinase-1 (MMP1) using HepaRG (AID 2283658; active = hit-call score of the fitted dose curve at least 0.9, where 1 is the maximum; inactive = score below 0.9); settings: mRNA level, 48 h; actives raise or lower the signal
Outline: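 In this screen, human liver HepaRG cultures receive each chemical in duplicate for 48 h (top 100 uM, 0.5% DMSO). MMP1 expression is then quantified by TaqMan qRT-PCR with ACTB/GAPDH/POLR2A normalization.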

[17] = read-out: Cytochrome P450 (CYP24A1_1), CYP24A1 (gene 1591); assay: LTEA_HepaRG_CYP24A1_1: Life Technologies and Expression Analysis (LTEA) Assay for Cytochrome P450 (CYP24A1_1) using HepaRG (AID 2283671; active = hit-call score of the fitted dose curve at least 0.9, where 1 is the maximum; inactive = score below 0.9); settings: mRNA level, 48 h; actives raise or lower the signal
Outline: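 In this test, gene induction or suppression of CYP24A1 in human HepaRG liver cells is measured by qRT-PCR after 48 h chemical treatment (eight concentrations, maximum 100 uM). Values are fitted bidirectionally relative to DMSO.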

[18] = CEETOX_H295R_MTT_cell_viability: Viability Assessment in the CeeTox HT-H295R MTT Assay (AID 2283718; active = hit-call score of the fitted dose curve at least 0.9, where 1 is the maximum; inactive = score below 0.9;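 as to AC50: curve fitted both ways so AC50 may mark viability loss or gain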)
Outline: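 MTT reduction (0.5 mg/ml, 4 h at 37 C; absorbance at 570 and 650 nm) gave viability as background-corrected percent change versus controls. H295R cells had 48 h forskolin (10 uM) prestimulation, then 48 h chemical exposure at 0.1% DMSO.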

[19] = Tanguay_ZF_120hpf_CFIN_legacy: (Legacy) Oregon State University Tanguay Lab 120 Hour Post-fertilization zebrafish Assay for Caudal Fin Malformation (AID 2283649)
Outline: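 Single dechorionated 5D wild-type embryos are dosed at 6 hpf (final DMSO 0.64%) and held statically at 28C. Caudal fin malformation is recorded as present or absent at 120 hpf under brightfield, excluding dead embryos.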

Measured: AC50

COc1ccc(OC(F)(F)F)cc1CN[C@H]1CCCN[C@H]1c1ccccc1
active: [7] 56.5 µM | [8] 17.9 µM
inactive: [1] | [2] | [3] | [4] | [5] | [6]

CS(=O)(=O)c1ccc([C@@H](C[C@H]2CCC(=O)C2)C(=O)Nc2cnccn2)cc1Cl
inactive: [1] | [2] | [3] | [4] | [5] | [9] | [6] | [7] | [8]

Cc1ccc(C(C)(C)C)c(O)c1
inactive: [1] | [2] | [3] | [4] | [5] | [6] | [11] | [12] | [8]
active: [10] 30 µM | [7] 92.9 µM | [13] 15 µM

CN(C)CCCN(C)CCCN(C)C
inactive: [1] | [2] | [3] | [4] | [9] | [6] | [8]

O=C(O)CC(O)(CC(=O)O)C(=O)O
inactive: [1] | [2] | [3] | [4] | [9] | [6] | [8]

c1ccc2occc2c1
inactive: [1] | [2] | [3] | [4] | [5] | [9] | [6] | [8]

O=C1CCCCC1
inactive: [1] | [2] | [3] | [4] | [5] | [9] | [6] | [7] | [8]

CCCCCCCCCC[N+](C)(C)[O-]
active: [12] 25 µM | [13] 22.1 µM
not listed: [5] | [10] | [19]
inactive: all other assays above

CCCCCCCCCCCCCCOS(=O)(=O)O
active: [1] 16.8 µM | [2] 9.35 µM | [10] 43.8 µM | [6] 32.6 µM | [7] 15.3 µM | [8] 32.8 µM
inactive: [3] | [4] | [9]

Cn1cnc2c1c(=O)[nH]c(=O)n2C
inactive: [1] | [2] | [3] | [4] | [9] | [6] | [8]

CCCC[C@H]1CN(CC2CCOCC2)C(=O)OC12CCN(C1(C)CCN(C(=O)c3c(C)ncnc3C)CC1)CC2
not listed: [5] | [10] | [14] | [15] | [16] | [17] | [18] | [19]
inactive: all other assays above

CCCCC(CC)COC(=O)CCCCCCCC(=O)OCC(CC)CCCC (stereo not given)
inactive: [1] | [2] | [3] | [4] | [5] | [6] | [8]

CC1=C(C)S(=O)(=O)CCS1(=O)=O
inactive: [1] | [2] | [3] | [4] | [6] | [18] | [8]

N[C@@H](Cc1c[nH]c2ccccc12)C(=O)O
inactive: [1] | [2] | [3] | [4] | [9] | [6] | [7] | [11] | [12] | [8]

O=C1NC(=O)C(c2ccccc2)(c2ccccc2)N1
inactive: [1] | [2] | [3] | [4] | [9] | [6] | [11] | [12] | [13] | [8]

O=[Si]=O
inactive: [1] | [2] | [3] | [4] | [9] | [6] | [7] | [8]

CC(C)c1cccc(C(C)C)c1NC(=O)NS(=O)(=O)c1cc(C(C)(C)O)co1
inactive: [1] | [2] | [3] | [5] | [9] | [6] | [7] | [8]

CCc1nc(N)nc(N)c1-c1ccc(Cl)cc1
inactive: [1] | [2] | [3] | [9] | [8]
active: [7] 64.5 µM | [11] 30.7 µM | [12] 30.6 µM | [13] 31.1 µM

Nc1nc(Cl)nc2c1ncn2[C@H]1C[C@H](O)[C@@H](CO)O1
inactive: [1] | [3] | [4] | [5] | [9] | [6] | [8]
active: [11] 0.35 µM | [12] 0.348 µM | [13] 0.621 µM | [18] 0.109 µM

S=c1[nH]c2ccccc2s1
active: [1] 10.4 µM | [2] 39.6 µM | [9] 51.8 µM | [10] 0.433 µM | [6] 12.3 µM | [7] 31.1 µM
inactive: [4] | [18]

CCCC(=O)O
inactive: [1] | [3] | [4] | [5] | [9] | [6] | [8]

O=C1c2c(O)cccc2Cc2cccc(O)c21
active: [10] 11.9 µM
inactive: [2] | [3] | [4] | [9] | [18] | [8]

CC(C)OC(=O)C(C)(C)Oc1ccc(C(=O)c2ccc(Cl)cc2)cc1
active: [7] 1.78 µM
inactive: [19] | [2] | [3] | [4] | [5] | [6] | [11] | [12] | [8]

— PubChem BioAssay (EPA / NIEHS)
